Screens (PubChem BioAssay)
In the library only some 8% were active in any assay of this set; here they are far more common.
MARV entry inh – qHTS for inhibitors of binding or entry into cells for Marburg Virus; Marburg virus pseudotyped entry inhibition, cell reporter; Potency, µM (doses to about 37.8 µM), for inactives: at the highest dose activity change, negative = inhibition, hits mostly inhibitors; 300,000 tested, 1.8% active; AID 540276, 2011; calls by dose curve; tested in HEK293 cells; further: potency means the concentration at half of the fitted maximal effect; on the % scale 0 is the no-effect control and ±100 the full control effect
SARS PLP yeast – qHTS of Yeast-based Assay for SARS-CoV PLP | S. cerevisiae expressing SARS-CoV PLpro, growth rescue | Potency, µM (titrated, usually from 32.9 µM), inactives show at the highest dose activity, positive = growth rescue, hits mostly activators | 330,000 tested, 0.19% active | AID 485353, 2010; calls by dose curve; further: potency means the concentration at half of the fitted maximal effect; 0% is about no effect; nearly all actives have a fitted effect of over 55% in size
LASV entry inh – qHTS for Inhibitors of binding or entry into cells for Lassa Virus; Lassa virus pseudotype entry inhibition, cell reporter; Potency, µM (titrated, usually from 37.9 µM), for inactives: top-dose activity change, negative = inhibition, most hits filed as inhibitors; 300,000 tested, 1.2% active; calls by dose curve; tested in HEK293 cells; further: potency means the concentration at half of the fitted maximal effect; on the % scale 0 is the no-effect control and ±100 the full control effect; nearly all actives have a fitted effect of over 50% in size
HCMV antiviral – qHTS Assay for inhibitors of the human cytomegalovirus (HCMV); 410,000 tested, 4.5% active; activity change, negative = inhibition, % at 57.5 µM; HFF cells, HCMV-luciferase reporter, 72 h; active compounds read low; AID 1259415, 2018; in the data active means activity change below about -60%; inconclusive means no clear call, values can overlap the other calls; inactive means above about -39%; further: on the % scale 0 is the no-effect control and ±100 the full control effect
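Steps: HFFs plated, 16 h 37C; compounds added; HCMV-luciferase added to MOI 1 PFU/cell; 72 h 37C; OneGlo reagent, 5 min room temperature; luminescence read, normalized to controls.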
HCV inhibitor – qHTS Assay for Inhibitors of Hepatitis C Virus (HCV); Huh7.5.1 HCVcc-Cre infection, luciferase reporter, 44 h; Potency, µM (titrated, usually from 41.8 µM), for the others: at the top dose activity change, negative = inhibition, usual class: inhibitors; 340,000 tested, 3.4% active; active means well fitted inhibition curve with a large enough effect; inconclusive means small, poorly fitted or top-dose-only effect, or another doubt; inactive means no such curve, though single readings can be large or run the other way; further: potency means the concentration at half of the fitted maximal effect; on the % scale 0 is the no-effect control and ±100 the full control effect
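After 44 h co-culture of compound, cells and HCVcc-Cre (~0.5 moi), substrate is added for 15 min at room temperature and luciferase measured over 15 sec. Cells were seeded at 1,000/well and pre-cultured 4 h.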
FMDV antiviral – High Throughput Screening for Foot and Mouth Disease Virus Antivirals; 410,000 tested, 1.2% active; AID 1159524, 2015; Potency, µM (top dose mostly 57.9 µM), without a hit: top-dose activity change, negative = inhibition, actives largely listed as inhibitors; FMDV antiviral cell-based qHTS; calls by dose curve; tested in HEK293T cells; further: read-out not given here; potency means the concentration at half of the fitted maximal effect; on the % scale 0 is the no-effect control and ±100 the full control effect; nearly all actives have a fitted effect of over 45% in size
* hit, by the source's call; u = inconclusive; x = no result shown; ! = a repeat was not active; [ ] = another dose, or the depositor's remark.

SMILES	MARV entry inh	SARS PLP yeast	LASV entry inh	HCMV antiviral	HCV inhibitor	FMDV antiviral
CNCCC=C1c2ccccc2CCc2ccccc21	7.1µM*	-1%	21µM*	-2	2%[8.37 µM]	u
COc1ccc(COC(=O)c2[nH]c3c(c2C)C(=O)CC(c2ccc(OC)c(OC)c2)C3)cc1 (centres undefined)	u	x	-18%[46.1 µM]	31	x	u
Cc1ccc(-c2c[n+](CC(=O)Nc3cc(=O)n(C)c(=O)n3C)c3n2CCC3)cc1	4%	15%	11%	-68*	9%	0%
CCOC(=O)C1CCN(c2ncnc3c2c(-c2ccccc2)cn3-c2ccc(Cl)cc2)CC1	x	x	4%[46.1 µM]	-2	x	-13%
Cc1cccc(N2CCN(C(=O)c3cnn(-c4cccc(Cl)c4C)c3C3CCNCC3)CC2)c1C	x	x	u	-99*	x	-19%
O=C(C1CC1)N1CCC(c2nc(-c3ccc(S(=O)(=O)N4CCCC4)cc3)no2)CC1	-22%	-11%	-22%	9	u	u
COc1cccc(-c2csc(N3CCN(C(=O)Nc4ccc(F)cc4)CC3)n2)c1	u	-79%	4%	u	7.9µM*	u
CCCCn1c(=N)n(CC(O)c2ccccc2)c2ccccc21 (centres undefined)	13µM*	1%	u	u	u	-17%
NC(=O)c1ccsc1NC(=O)COC(=O)Cc1c[nH]c2ccccc12	-13%	4%	u	-1	u	20µM*
CCOc1ccccc1OCCNC(C)Cc1ccc(OC)c(S(N)(=O)=O)c1 (centres undefined)	x	x	x	4	x	x
CC1CCCCN1CCCNC(=O)c1ccc2c(c1)NC(=O)CN2C (centres undefined)	x	x	x	5	x	-6%
CCc1cccc(NC(=O)Cn2c(=O)n(CCc3ccc(OC)c(OC)c3)c(=O)c3ccccc32)c1	u	x	-9%[46.1 µM]	-4	x	15%
Cc1nc2nc(C)c(NS(=O)(=O)c3ccc(CC(C)C)cc3)c(=O)n2[nH]1	u	3%	0%	u	13%	3%
COCCN(C(=O)COC(=O)c1c(-c2ccccc2)noc1C)c1c(N)n(Cc2ccccc2)c(=O)[nH]c1=O	10%[46.1 µM]	-1%	-14%[46.1 µM]	16	u	9%
C=C1N(S(=O)(=O)C(F)(F)F)CCC12CN(C)c1ccccc12 (centres undefined)	x	x	x	3	x	x
COC(=O)[C@@H]1CC[C@H](C)[C@@H](c2ccc(C)cc2)N1C(=O)c1ccc(C=NOC[C@@H](O)[C@H]2O[C@@H]3OC(C)(C)O[C@H]3[C@@H]2O)cc1	28%[14.2 µM]	x	10%[14.3 µM]	x	x	x
Cc1cccc(-n2cc[nH]c2=S)c1C	u	4%	12%	-69*	3%	-13%
CCN(C(=O)c1ccc(=O)n(C)n1)c1c(N)n(Cc2ccccc2)c(=O)[nH]c1=O	1%	-2%	7%	-77*	-15%	-11%
CCN(CC)CCNc1nc(-c2ccc(OC)cc2)c(-c2ccc(OC)cc2)s1	x	0%	x	-39	u	-20%
Cc1ccc(C)c(NC(=S)NC(NC(=O)OCc2ccccc2)C(Cl)(Cl)Cl)c1 (centres undefined)	u	-14%	-22%	-24	u	-8%
Cc1ccc(S(=O)(=O)N(C)c2ccc(C(=O)N3CCc4ccccc4C3)cc2)cc1	u	1%	11µM*	0	u	-12%
Cc1nc(N2CCN(C(=O)c3ccco3)CC2)c(C#N)c2c1CCCC2	21%[46.1 µM]	-9%	-20%[46.1 µM]	21	u	-30%
Cc1cccc(N(C(=O)CCC(=O)Nc2nccs2)C(C(=O)NC(C)(C)C)c2ccc(O)cc2)c1 (centres undefined)	2.8µM*	1%	u	-19	-13%	-2%
CCOc1ccc(CO[C@@H]2O[C@H](CO)[C@@H](O)[C@H](O)[C@H]2NC(C)=O)cc1OC	-36%	2%	-24%	-26	-6%	12%
O=C(O)c1ccccc1Nc1ccccc1	u	x	8%	-5	5µM*	-11%
SMILES	MARV entry inh	SARS PLP yeast	LASV entry inh	HCMV antiviral	HCV inhibitor	FMDV antiviral
CN(C(=O)c1ccc(NC(=O)Cc2cccc(NC(=O)C3CCN(C(=O)CCc4ccccc4)CC3)c2)cc1)C1CC1	x	x	x	9	x	x
CSc1cccc(Nc2cc(C(=O)NCCc3ccc(Cl)cc3)c3ccccc3n2)c1	u	x	-9%[46.1 µM]	-102*	x	-30%
CCOc1ccc(N(C)S(=O)(=O)c2ccc(-c3cc(C)no3)s2)cc1	x	-2%	x	-31	10µM*	u
CC(OC(=O)c1ccco1)C(=O)Nc1nc(-c2ccccc2)cs1 (centres undefined)	11µM*	-13%	10µM*	57	u	-10%
Cc1cc(C)cc(NC(=O)Cn2c(-c3cncs3)nc3ccccc32)c1	3%[46.1 µM]	x	-9%[46.1 µM]	-27	x	-20%
CN(c1ccccc1)S(=O)(=O)c1cccc(NC(=O)c2ccc3ncsc3c2)c1	u	-2%	u	0	11µM*	35µM*
CCCCn1c(N)c(N(CCC(C)C)C(=O)COC(=O)/C=C/c2ccc(F)cc2)c(=O)[nH]c1=O	-3%	-7%	u	-25	u	-25%
CCN(c1cccc(C)c1)S(=O)(=O)c1ccc2c(c1)CCCN2C(C)=O	u	7%	u	u	-14%	-14%
CC(C)c1ccc(Nc2ncc3c(n2)CCN(C(=O)Nc2ccc(F)c(Cl)c2)C3)cc1	x	x	x	-75*	x	u
CC(C)(CO)NCc1c(OCc2ccc(Cl)cc2)ccc2ccccc12	u	1%	2.5µM*	-16	-23%	-10%
Cc1[nH]c2ccccc2c1/C=N/Nc1ccccn1	x	-5%	x	-14	x	x
O=C(Oc1ccc(C(=S)N2CCC(O)CC2)cc1)c1ccc(Cl)cc1	20%[46.1 µM]	1%	5%[46.1 µM]	-27	-6%	12%
Oc1ccc(/C(Cc2ccccn2)=N\Nc2ccccc2)c(O)c1	8.9µM*	-13%	u	-26	-17%	u
Cc1ccc2[nH]c(C(=O)N/N=C/c3ccccc3C(=O)O)c(-c3ccccc3)c2c1	x	-1%	x	-19	3%	-15%
CCc1nc(N2CCN(S(=O)(=O)c3ccc(Br)cc3)CC2)c2c(C)c(C)sc2n1	6%	x	-40%	-4	13µM*	x
COc1ccc(N2CCN(Cc3csc(C)c3-c3ccc(C)cc3)CC2)cc1	u	-3%	u	-68*	u	u
Cc1cccc(N2CCN(S(=O)(=O)c3cc(C(=O)Nc4ccccc4Cl)ccc3F)CC2)c1C	x	x	u	u	x	-25%
O=Cc1ccc(-c2ccc([N+](=O)[O-])cc2Cl)o1	2%[46.1 µM]	-11%	2%	-66*	1%	-15%
COC(=O)c1cccc(C(=O)NCc2nc(-c3ccccc3NC(C)=O)oc2C)c1	x	x	x	x	x	14%
CCOC(=O)Nc1ccc2c(c1)N(C(=O)CCN(CC)CC)c1ccccc1S2=O (centres undefined)	u	-1%	18µM*	51	-4%	-11%
O=c1c2c(nc3c(-c4ccc(Cl)cc4)c[nH]n13)CCC2	u	-5%	u	-77*	u	-15%
CN1CCN(CCCCOc2ccccc2C=O)CC1	u	0%	u	-28	10µM*	-13%
